# Ecoli rRNA inh = inhibits bacterial ribosomal RNA function over humanized ribosomes; E. coli WT GFP vs humanized-ribosome RFP mutants, fluorescence, 24 h; active compounds read low; DMSO median 0, no signal -100; GFP signal change (wild-type ribosome), % (concentration not given with the values); hit rate 1.6% among 350,000;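 active = significant combined selectivity score with lowered wild-type GFP, culture density cut under 30%, mutant RFP and density less affected; inactive = any of these conditions unmet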
# MITF TRPM1 HTS = increases MITF-driven TRPM1 promoter luciferase signal; SK-MEL-5 TRPM1-promoter luciferase, 24 h; % of positive control, neutral wells = 0; activation, % at 12.5 µM; hit rate 0.75% among 300,000; AID 588334;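 active = mean activation of at least 80% with every replicate also reaching 80%; inconclusive = mean reaches 80% but some replicate falls short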;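 also: 0% = neutral control wells and 100% = parthenolide positive control wells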
# esBAF inh = inhibitors of esBAF chromatin remodeling in mouse ES cells; Bmi1-luciferase knock-in reporter, 24 h; 100% = twice the neutral-well signal; reporter increase, % at 12.5 µM; hit rate 2% among 350,000; in the data active = activation above about 40%; inconclusive = no clear call, values can overlap the other calls;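 also: 0% = median of the plate's neutral control wells and 100% = double that signal; a rise in the Bmi1 reporter signal indicates esBAF inhibition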
# MLL AF4-AF9 inh = blocks AF4 peptide binding to human AF9; AlphaScreen, biotin-AF4 peptide binding to FLAG-AF9; inhibition, % at 10 µM; P42568; hit rate 0.47% among 350,000;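 active = every replicate reaching a set inhibition limit, whatever the replicate mean, cut at about 25% in these data; inconclusive = mean inhibition reaches that limit but some replicates miss it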;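 also: 0% = plate neutral control median and 100% = total signal loss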
# Target sequence (P42568 whole entry, looked up): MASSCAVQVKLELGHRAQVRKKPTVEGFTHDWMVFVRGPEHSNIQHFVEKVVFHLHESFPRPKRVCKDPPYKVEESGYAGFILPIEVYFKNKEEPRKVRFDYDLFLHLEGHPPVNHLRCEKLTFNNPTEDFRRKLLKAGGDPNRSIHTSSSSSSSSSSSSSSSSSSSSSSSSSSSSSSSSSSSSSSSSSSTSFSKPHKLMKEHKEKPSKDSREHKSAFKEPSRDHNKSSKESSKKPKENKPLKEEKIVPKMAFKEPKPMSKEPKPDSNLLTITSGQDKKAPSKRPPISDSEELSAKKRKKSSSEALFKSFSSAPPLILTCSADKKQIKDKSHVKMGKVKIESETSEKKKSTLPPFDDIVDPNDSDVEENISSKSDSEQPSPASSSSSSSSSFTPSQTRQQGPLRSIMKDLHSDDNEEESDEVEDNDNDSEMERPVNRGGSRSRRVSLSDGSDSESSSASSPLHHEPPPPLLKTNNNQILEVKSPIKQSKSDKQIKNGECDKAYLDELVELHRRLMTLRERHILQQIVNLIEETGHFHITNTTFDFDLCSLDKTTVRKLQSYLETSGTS
# Wnt act = Wnt/beta-catenin pathway activation | hit rate 1.2% among 300,000 | Wnt/beta-catenin reporter cell assay, activator, plate reader | activation, % at 9.35 µM | AID 743398; in the data active = activation above about 30%, passing the limit was not always enough; inconclusive = no clear call, values can overlap the other calls;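 also: 0% = neutral control wells and 100% = positive control wells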
# * = called active by the depositor; ? = inconclusive; . = no result given. A selection: hits, their analogues and other compounds. The true share with any hit is near 3.7%.
SMILES,Ecoli rRNA inh,MITF TRPM1 HTS,esBAF inh,MLL AF4-AF9 inh,Wnt act
C[C@H](CO)N1C[C@H](C)[C@H](CN(C)Cc2ccc(Cl)c(Cl)c2)Oc2c(NC(=O)Nc3ccc(C(F)(F)F)cc3)cccc2C1=O,.,.,-3.1,0.9,.
C/C(=N/NC(=O)c1ccncc1)c1ccc(NC(=O)c2ccc(Cl)cc2Cl)cc1,-15.9,87.6*,.,-0.7,23.8
CCOC(=O)C1=C(N)Oc2cc(O)ccc2C1c1ccc([N+](=O)[O-])cc1 (configuration not stated),-44.5*,-10.2,.,9.2,-1.2
O=C(COc1ccccc1Br)c1ccc(O)cc1O,-42.4*,6.7,10.5,-0.1,3.4
COc1ccccc1N1CCN(C(=O)c2cc(-c3ccccc3)on2)CC1,-4.3,9.8,9.8,6.4,-0.4
COc1ccc2c(Cl)c(C(=O)NCCCn3ccnc3)sc2c1,.,23.6,-4.9,.,.
C[C@H](CO)N1C[C@H](C)[C@H](CN(C)S(=O)(=O)c2cn(C)cn2)Oc2ccc(NC(=O)CCCN(C)C)cc2CC1=O,3.5,.,.,-2.6,.
CCOc1ccc(-c2cc(C(=O)NN=C3CCN(C)CC3)[nH]n2)cc1,7.2,-1.5,.,0.0,28.4
Cc1ccc(NC(=O)CC(=O)c2ccc([N+](=O)[O-])cc2)cc1S(=O)(=O)Nc1cccc(Cl)c1,5.5,-8.4,.,-2.8,-1.4
Cc1ccccc1NC(=O)OCc1ccccc1,3.7,.,52.7*,-0.1,6.6
S=C(c1ccc(-c2ccc(Br)cc2)o1)N1CCOCC1,-29.5*,.,.,3.7,52.6*
C[C@@H]1CN([C@@H](C)CO)C(=O)Cc2cc(NC(=O)Nc3ccc4c(c3)OCO4)ccc2O[C@@H]1CN(C)C(=O)Nc1ccccc1,2.0,.,0.1,.,.
O=C(COc1ccccc1)N=C1SC2CS(=O)(=O)CC2N1c1cccc(F)c1 (configuration not stated),0.7,3.2,-0.7,-13.6,-2.1
CC(=O)Nc1cccc(Oc2ccc(-c3noc(C)n3)cc2)c1,.,56.1,72.2*,.,26.7
O=C1CC(C(=O)Nc2cccc(F)c2)n2ncnc2N1 (configuration not stated),12.1,32.3,-0.9,-1.1,-2.5
Cc1c(C(=O)N2CCN(S(=O)(=O)c3ccc(F)cc3)CC2)oc2ccccc12,-6.9,2.9,10.3,-3.5,-0.6
COc1cccc(NC(=O)CN(C)C(=O)CNC(=O)c2ccccc2F)c1,-13.3,-4.1,1.4,0.2,1.8
Clc1ccc2oc(-c3ccccc3)cc(=NCCCN3CCOCC3)c2c1,-10.3,103.2*,.,-5.3,57.4*
N#CC(CO)(Cc1ccc(OC(F)F)cc1)c1nc2ccccc2[nH]1 (configuration not stated),-20.8*,10.3,.,7.2,.
Cn1c(COc2ccc(C(=O)O)cc2)nc2ccccc21,3.4,-16.2,4.3,-1.4,-1.8
Cc1ccccc1C1=NC(c2ccc(F)cc2F)ON1 (configuration not stated),.,60.8,47.7*,.,.
C[C@@H]1CN([C@@H](C)CO)S(=O)(=O)c2ccc(C3=CCCCC3)cc2O[C@H]1CN(C)Cc1ccncc1,-26.2,.,-1.7,12.4,.
COC(=O)c1c(NC(=O)Nc2ccc(Cl)cc2)sc(C)c1C,.,-4.4,18.3,.,-0.9
CC(OC(=O)c1cccs1)C(=O)NCCc1ccccc1 (configuration not stated),-2.0,-9.9,4.8,-1.1,-1.1
CCCSc1nnc(NC(=O)Nc2ccccc2OC)s1,-2.3,.,47.3*,0.6,29.5
SMILES,Ecoli rRNA inh,MITF TRPM1 HTS,esBAF inh,MLL AF4-AF9 inh,Wnt act
COc1cccc(/C=C/c2ccc3cccc(O)c3n2)c1OC,-47.9,16.7,68.8*,10.1,53.7*
Cc1ccc(CN2CCCCC2C(=O)Nc2ccc(Oc3cccnc3)cc2)o1 (configuration not stated),-21.7,-13.0,-10.2,2.8,-2.2
O=C(Nc1ccc2c(c1)CN(Cc1ccco1)CC2)C1CCCO1 (configuration not stated),3.1,16.0,10.1,0.4,0.7
Cc1ccc(C2CCN(C(=O)Nc3ccccc3)C2)cc1 (configuration not stated),.,?,53.2*,.,.
Cc1nnc2sc(SCc3cccc(Cl)c3)nn2c1=O,-4.6,7.7,8.8,-0.9,-1.6
CC(C)c1nc(C(=O)N2CCCC(N3CCN(c4cccc(Cl)c4)CC3)C2)cs1 (configuration not stated),.,-0.2,.,-3.8,1.4
COc1ccc(CNC(=O)COC(=O)c2c(NC(C)=O)sc(C)c2C)cc1,4.1,-1.2,3.3,-1.6,2.6
Cc1cc(Cl)ccc1OCCCC(=O)N1CCCc2ccccc21,-29.6*,-8.9,-1.8,-28.5,-2.6
O=C(CCCN1C(=O)C(=Cc2ccc3c(c2)OCO3)SC1=S)Nc1ccc(C(=O)O)c(O)c1,-26.2*,.,-12.1,10.7,0.7
CCOc1ccc(N2C(=O)c3ccccc3C2O)cc1 (configuration not stated),-2.0,.,?,3.0,42.6*
CCCNC(=O)c1oc2ccc3c(c2c1C)C(=O)CC(C)(C)O3,.,89.2*,-14.9,.,59.2*
CN(C)/C=N/c1nc(-c2ccc3ccccc3c2)cs1,-29.8,125.0*,60.1,-52.5,40.5*
CCCC(=O)N=C1SC2CS(=O)(=O)CC2N1c1ccc(-c2nc3ccc(C)cc3s2)cc1 (configuration not stated),.,57.1,.,-3.3,33.7*
O=C(C[C@H]1C=C[C@@H](NC(=O)Nc2cc(F)ccc2F)[C@@H](CO)O1)NCc1ccncn1,-0.7,.,3.9,0.7,.
COc1ccc(CNC(=O)COC(=O)c2c(NC(C)=O)sc(C)c2C)cc1OC,3.9,.,1.2,1.1,46.0*
CN1CCN(C(=O)C[C@H]2C=C[C@@H](NS(=O)(=O)c3cccc(F)c3)[C@H](CO)O2)CC1,1.3,.,2.5,-3.1,.
CN(C)c1ccc(CN(C(=O)/C=C/c2ccccc2Cl)C2CCS(=O)(=O)C2)cc1 (configuration not stated),0.4,.,9.3,6.8,0.5
CC(C)CC1(C)NC(=O)N(CCN2C(=O)c3ccccc3C2=O)C1=O (configuration not stated),.,6.3,-5.6,.,.
CCOc1ccc(-c2nnc(N)s2)cc1,.,56.6,60.4*,.,.
CO[C@@H]1CN(C)C(=O)c2ccc(NS(=O)(=O)c3ccccc3C)cc2OC[C@@H](C)N(C)C[C@@H]1C,2.6,.,-0.3,.,.
O=C(/C=C/c1ccc(Cl)cc1)NC(=S)Nc1ccccc1C(=O)O,-18.1*,-10.2,.,-1.1,2.7
CCCCN(C)CCNC(=O)c1ccc(Cn2c(=S)[nH]c3ccc(Br)cc3c2=O)cc1,-52.8*,27.9,.,12.9,-0.2
CCOc1cc(C)cc2oc(=O)cc(-c3ccccc3)c12,-36.5*,-5.5,12.7,2.4,-1.3
CC=Cc1ccc2n(c1=O)C[C@@H]1[C@@H](CO)[C@H](C(=O)N3CCc4ccccc4C3)[C@H]2N1CC (mixture of isomers),-3.0,.,3.4,0.2,.
O=C(Nc1ccc(NC(=O)C2CC2)cn1)c1ccccc1Cl,.,35.0,42.4*,.,36.9*
SMILES,Ecoli rRNA inh,MITF TRPM1 HTS,esBAF inh,MLL AF4-AF9 inh,Wnt act
CCOC(=O)c1sc(=NC(=O)c2cccc(C)c2)n(C)c1C,7.1,48.7,.,-1.1,13.8
COc1cccc2sc(N)nc12,1.4,7.2,0.7,.,7.9
CCCCn1c(N)c(N(CC)C(=O)c2cccc(S(=O)(=O)N3CCN(C)CC3)c2)c(=O)[nH]c1=O,7.8,-5.0,.,-0.4,10.2
COc1cccc(NC(=O)Cc2ccccc2)c1,1.8,69.2,63.6*,0.0,?
Cc1ccc(NS(=O)(=O)c2ccc(NC(=O)C3CC3)cc2)cc1C,-23.6*,4.7,6.6,-15.8,-2.4
COc1ccccc1C(=O)Nc1ccc(C(=O)c2ccccc2)cc1,-32.3,19.5,30.5,-0.6,8.2
Cc1ccc(NC(=O)c2nc[nH]c2C(=O)N[C@@H](C)C(=O)OC(C)(C)C)cc1,11.2,1.3,3.5,-1.1,-1.5

# Bioassay records: PubChem BioAssay, Broad Institute
